# From the supplement of paper PMC10849652
# About 7,900 targets were measured; listed, in parts, are those with a hit and a random draw of the rest. About 0.6% of all pairs of compound and target were hits. A number with no mark means an inactive call.
# Legend:
# Experiment in all cases: log2 fold change, soluble protein after heating vs DMSO (PISA); higher = thermal stabilisation; K562 cells, 10 uM, 30 min; active = over 0.2 and 3.5 SD of the protein, either way, in both replicates (recomputed)
# [1] = compound: CC1=C(C=C(C=C1)NC(=O)C2=CC(=CC=C2)C(C)(C)C#N)NC3=CC4=C(C=C3)N=CN(C4=O)C
# How it was run: (§1)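 K562 cells at 2×10^6 cells/mL were given 10 μM compound for 30 min. Aliquots then went through 3 min of heating across 48°C-58°C, were pooled, and were extracted in PBS with 0.5% NP-40 at 4°C, and the supernatant after 21,000xg for 90 min was quantified by TMTpro 16plex LC-MS/MS with channel sums equalised. Thermal stability relative to control samples, from duplicates, is given as log2 fold change.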
# [2] = compound: CC1=C(C=C(C=C1)NC(=O)C2=CC(=CC=C2)N(C)C)NC(=O)C3=CC=C(C=C3)O
# How it was run: as §1
# [3] = compound: CC1=CC=C(C=C1)SC2=C3C=C(SC3=CN=C2)C(=O)N
# How it was run: as §1
# [4] = compound: CC1=NC(=CC=C1)C2=C(N=C(N2)C(C)(C)C)C3=CC4=NC=CN=C4C=C3
# How it was run: as §1
# Nexturastat A = compound: CCCCN(Cc1ccc(C(=O)NO)cc1)C(=O)Nc1ccccc1 [Nexturastat A]
# How it was run: as §1
# vemurafenib = compound: CCCS(=O)(=O)Nc1ccc(F)c(C(=O)c2c[nH]c3ncc(-c4ccc(Cl)cc4)cc23)c1F [vemurafenib]
# How it was run: as §1
# [5] = compound: CCCS(=O)(=O)Nc1ccc(F)c(C(=O)c2c[nH]c3ncc(Cl)cc23)c1F
# How it was run: as §1
# [6] = compound: CCCc1cc(C)[nH]c(=O)c1CNC(=O)c1cc(-c2ccnc(N3CCN(C)CC3)c2)cc2c1cnn2C(C)C
# How it was run: as §1
# givinostat = compound: CCN(CC)Cc1ccc2cc(COC(=O)Nc3ccc(C(=O)NO)cc3)ccc2c1 [givinostat]
# How it was run: as §1
# barasertib = compound: CCN(CCCOc1ccc2c(Nc3cc(CC(=O)Nc4cccc(F)c4)[nH]n3)ncnc2c1)CCOP(=O)(O)O [barasertib]
# How it was run: as §1
# UniProt P37268, sequence (P37268 whole entry, looked up): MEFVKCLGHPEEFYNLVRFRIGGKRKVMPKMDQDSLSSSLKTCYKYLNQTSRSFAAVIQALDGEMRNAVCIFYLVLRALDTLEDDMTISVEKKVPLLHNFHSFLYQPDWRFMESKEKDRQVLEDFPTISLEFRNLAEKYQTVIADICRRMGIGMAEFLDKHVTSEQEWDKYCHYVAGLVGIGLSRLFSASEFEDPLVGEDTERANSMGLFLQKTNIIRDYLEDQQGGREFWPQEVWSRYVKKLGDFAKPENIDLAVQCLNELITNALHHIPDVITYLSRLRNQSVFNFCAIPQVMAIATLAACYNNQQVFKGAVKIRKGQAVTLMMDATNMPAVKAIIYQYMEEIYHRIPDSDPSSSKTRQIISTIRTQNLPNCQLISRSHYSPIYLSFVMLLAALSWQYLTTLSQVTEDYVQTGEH
# UniProt Q9UKN8, sequence (Q9UKN8 whole entry, looked up): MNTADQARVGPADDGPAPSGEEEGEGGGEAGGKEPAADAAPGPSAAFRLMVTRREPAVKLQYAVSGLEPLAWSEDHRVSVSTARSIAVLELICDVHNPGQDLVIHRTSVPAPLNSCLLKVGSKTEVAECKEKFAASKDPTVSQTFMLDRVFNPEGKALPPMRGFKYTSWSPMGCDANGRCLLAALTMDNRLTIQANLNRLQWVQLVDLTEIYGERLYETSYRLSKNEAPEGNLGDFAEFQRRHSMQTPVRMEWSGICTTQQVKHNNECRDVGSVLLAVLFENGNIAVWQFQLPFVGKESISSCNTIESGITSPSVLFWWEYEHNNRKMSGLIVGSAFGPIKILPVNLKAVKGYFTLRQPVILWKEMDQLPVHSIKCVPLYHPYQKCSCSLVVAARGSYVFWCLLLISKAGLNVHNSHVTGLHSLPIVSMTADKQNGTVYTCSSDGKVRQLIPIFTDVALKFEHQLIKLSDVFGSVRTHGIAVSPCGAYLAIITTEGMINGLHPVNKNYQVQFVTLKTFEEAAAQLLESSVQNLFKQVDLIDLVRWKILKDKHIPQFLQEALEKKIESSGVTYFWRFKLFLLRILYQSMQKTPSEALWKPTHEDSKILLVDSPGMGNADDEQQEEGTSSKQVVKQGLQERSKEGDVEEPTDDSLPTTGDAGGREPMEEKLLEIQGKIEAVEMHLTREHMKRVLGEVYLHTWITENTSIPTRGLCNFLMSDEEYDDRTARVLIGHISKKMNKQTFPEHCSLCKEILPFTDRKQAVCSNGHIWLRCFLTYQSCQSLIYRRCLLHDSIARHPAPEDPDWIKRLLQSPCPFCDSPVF
# UniProt Q8NB37, sequence (Q8NB37 whole entry, looked up): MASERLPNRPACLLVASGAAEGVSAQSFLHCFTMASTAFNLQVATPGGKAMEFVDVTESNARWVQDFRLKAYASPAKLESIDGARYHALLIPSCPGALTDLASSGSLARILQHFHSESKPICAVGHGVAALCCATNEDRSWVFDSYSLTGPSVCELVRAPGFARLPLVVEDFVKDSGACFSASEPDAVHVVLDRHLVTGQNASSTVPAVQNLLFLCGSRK
# UniProt P22087, sequence (P22087 whole entry, looked up): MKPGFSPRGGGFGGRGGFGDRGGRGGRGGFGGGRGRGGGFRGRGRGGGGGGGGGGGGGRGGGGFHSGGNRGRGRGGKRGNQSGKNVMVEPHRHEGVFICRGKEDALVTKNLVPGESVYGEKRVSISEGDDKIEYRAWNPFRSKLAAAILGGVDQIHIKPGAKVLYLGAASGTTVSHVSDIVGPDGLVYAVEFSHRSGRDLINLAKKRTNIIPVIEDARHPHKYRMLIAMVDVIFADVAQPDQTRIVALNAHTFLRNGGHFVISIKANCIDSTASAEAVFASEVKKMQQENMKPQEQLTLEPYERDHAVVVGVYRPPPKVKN
# UniProt Q00688, sequence (Q00688 whole entry, looked up): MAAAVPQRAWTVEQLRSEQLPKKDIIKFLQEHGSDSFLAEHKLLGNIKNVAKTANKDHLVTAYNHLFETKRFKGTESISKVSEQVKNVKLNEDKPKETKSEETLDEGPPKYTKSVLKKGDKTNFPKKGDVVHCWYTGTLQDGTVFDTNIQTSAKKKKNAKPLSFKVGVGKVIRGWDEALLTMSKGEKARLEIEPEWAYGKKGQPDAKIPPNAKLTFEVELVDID
# UniProt Q92917, sequence (Q92917 whole entry, looked up): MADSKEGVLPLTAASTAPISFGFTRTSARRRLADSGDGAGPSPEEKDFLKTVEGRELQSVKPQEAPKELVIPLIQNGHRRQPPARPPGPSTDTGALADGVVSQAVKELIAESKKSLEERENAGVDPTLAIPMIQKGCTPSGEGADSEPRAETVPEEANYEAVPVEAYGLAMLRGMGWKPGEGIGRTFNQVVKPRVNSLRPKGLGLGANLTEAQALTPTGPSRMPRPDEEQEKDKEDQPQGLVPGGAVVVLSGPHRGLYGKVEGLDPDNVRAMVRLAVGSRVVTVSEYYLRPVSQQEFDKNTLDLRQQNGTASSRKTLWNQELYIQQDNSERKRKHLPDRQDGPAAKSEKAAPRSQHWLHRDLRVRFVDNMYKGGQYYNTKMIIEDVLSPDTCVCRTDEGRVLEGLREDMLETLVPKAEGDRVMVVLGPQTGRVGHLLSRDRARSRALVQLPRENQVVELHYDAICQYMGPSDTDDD
# UniProt P02008, sequence (P02008 whole entry, looked up): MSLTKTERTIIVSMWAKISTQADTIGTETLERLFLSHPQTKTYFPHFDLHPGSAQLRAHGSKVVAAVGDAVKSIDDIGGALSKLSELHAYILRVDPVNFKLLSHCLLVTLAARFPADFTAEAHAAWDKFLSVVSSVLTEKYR
# UniProt P15976, sequence (P15976 whole entry, looked up): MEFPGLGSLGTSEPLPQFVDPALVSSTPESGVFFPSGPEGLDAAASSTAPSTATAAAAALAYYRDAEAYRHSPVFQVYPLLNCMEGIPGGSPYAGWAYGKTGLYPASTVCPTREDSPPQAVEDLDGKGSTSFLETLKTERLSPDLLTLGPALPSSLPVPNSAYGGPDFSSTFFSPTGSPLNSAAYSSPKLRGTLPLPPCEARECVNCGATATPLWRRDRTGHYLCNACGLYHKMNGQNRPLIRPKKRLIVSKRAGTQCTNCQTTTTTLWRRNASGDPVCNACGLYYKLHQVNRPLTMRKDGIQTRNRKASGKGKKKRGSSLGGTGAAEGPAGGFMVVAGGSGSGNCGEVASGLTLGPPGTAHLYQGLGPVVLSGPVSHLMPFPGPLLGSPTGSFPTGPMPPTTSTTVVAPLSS
# UniProt Q9UBN7, sequence (Q9UBN7 whole entry, looked up): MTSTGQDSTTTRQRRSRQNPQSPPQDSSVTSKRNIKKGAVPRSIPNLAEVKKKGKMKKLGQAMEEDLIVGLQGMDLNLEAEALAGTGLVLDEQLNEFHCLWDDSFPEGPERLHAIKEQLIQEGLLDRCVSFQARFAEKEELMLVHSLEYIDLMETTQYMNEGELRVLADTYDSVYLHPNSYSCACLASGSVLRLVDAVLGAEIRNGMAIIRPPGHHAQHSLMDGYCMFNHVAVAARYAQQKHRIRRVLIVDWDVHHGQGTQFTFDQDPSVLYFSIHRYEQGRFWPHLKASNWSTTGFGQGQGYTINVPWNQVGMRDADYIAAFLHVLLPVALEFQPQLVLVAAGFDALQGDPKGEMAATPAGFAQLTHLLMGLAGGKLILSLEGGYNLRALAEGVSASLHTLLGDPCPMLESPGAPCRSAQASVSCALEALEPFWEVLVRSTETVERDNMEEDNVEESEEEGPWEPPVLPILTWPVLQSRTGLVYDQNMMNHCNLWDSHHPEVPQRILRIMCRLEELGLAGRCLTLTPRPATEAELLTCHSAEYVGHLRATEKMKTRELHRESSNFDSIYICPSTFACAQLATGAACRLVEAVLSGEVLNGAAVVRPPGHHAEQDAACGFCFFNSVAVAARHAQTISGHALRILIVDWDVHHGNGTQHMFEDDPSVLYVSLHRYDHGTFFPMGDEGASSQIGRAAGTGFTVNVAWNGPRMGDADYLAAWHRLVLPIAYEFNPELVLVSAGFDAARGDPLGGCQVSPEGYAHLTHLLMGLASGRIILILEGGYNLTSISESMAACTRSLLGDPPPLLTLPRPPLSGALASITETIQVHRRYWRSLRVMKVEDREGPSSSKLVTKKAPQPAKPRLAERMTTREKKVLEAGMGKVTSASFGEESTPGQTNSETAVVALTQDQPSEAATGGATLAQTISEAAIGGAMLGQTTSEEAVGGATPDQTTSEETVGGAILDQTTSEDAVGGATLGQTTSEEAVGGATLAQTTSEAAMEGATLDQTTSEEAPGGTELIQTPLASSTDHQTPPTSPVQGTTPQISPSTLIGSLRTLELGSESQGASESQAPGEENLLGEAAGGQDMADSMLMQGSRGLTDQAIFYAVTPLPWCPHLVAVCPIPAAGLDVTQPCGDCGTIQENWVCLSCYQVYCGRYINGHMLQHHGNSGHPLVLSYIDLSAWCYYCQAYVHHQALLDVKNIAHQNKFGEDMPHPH
# UniProt Q9H0R4, sequence (Q9H0R4 whole entry, looked up): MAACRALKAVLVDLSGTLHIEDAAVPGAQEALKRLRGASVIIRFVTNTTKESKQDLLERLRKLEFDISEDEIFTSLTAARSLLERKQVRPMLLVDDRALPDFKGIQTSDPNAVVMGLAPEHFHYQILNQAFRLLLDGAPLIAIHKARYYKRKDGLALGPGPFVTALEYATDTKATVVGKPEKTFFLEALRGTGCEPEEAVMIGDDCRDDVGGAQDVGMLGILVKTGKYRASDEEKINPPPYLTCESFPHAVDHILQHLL
# UniProt O95363, sequence (O95363 whole entry, looked up): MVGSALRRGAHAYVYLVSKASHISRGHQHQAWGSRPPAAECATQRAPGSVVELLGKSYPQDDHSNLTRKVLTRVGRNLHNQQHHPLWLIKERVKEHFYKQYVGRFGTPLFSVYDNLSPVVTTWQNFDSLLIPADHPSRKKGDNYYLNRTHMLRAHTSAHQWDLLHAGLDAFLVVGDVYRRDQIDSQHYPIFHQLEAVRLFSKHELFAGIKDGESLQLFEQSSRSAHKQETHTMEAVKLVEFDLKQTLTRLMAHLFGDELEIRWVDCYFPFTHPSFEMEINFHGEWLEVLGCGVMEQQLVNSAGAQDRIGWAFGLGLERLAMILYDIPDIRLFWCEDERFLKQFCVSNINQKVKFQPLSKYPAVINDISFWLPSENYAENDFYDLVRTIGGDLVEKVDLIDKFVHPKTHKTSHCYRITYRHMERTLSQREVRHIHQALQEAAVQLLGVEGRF
Target,log2 fold change [1],log2 fold change [2],log2 fold change [3],log2 fold change [4],log2 fold change (Nexturastat A),log2 fold change (vemurafenib),log2 fold change [5],log2 fold change [6],log2 fold change (givinostat),log2 fold change (barasertib)
HBQ1 (UniProt P09105),0.053,-0.14,0.025,0.052,-0.028,-0.013,0.004,-0.012,-0.043,0.038
GTF3C4 (UniProt Q9UKN8),-0.025,-0.027,0.038,0.008,-0.052,0.032,0.045,0.033,-0.007,0.003
HPCAL1 (UniProt P37235),-0.022,0.012,0.048,0.032,-0.092,-0.017,0.005,-0.076,-0.041,0.019
HEXA (UniProt P06865),-0.046,0.022,-0.019,0.004,-0.035,-0.006,-0.023,-0.023,-0.018,-0.001
FBL (UniProt P22087),-0.039,0.062,-0.146,-0.077,0.243,-0.11,-0.058,0.165,0.138,-0.106
HNRNPF (UniProt P52597),0.076,-0.005,-0.032,-0.017,0.036,0.106,0.101,0.027,0.051,0.047
GLUD1 (UniProt P00367),0.179,-0.007,-0.054,-0.011,-0.063,-0.012,-0.02,0.136,-0.062,-0.007
HBZ (UniProt P02008),0.01,-0.074,0.025,0.042,-0.013,-0.028,-0.006,-0.008,-0.052,0.044
HDAC6 (UniProt Q9UBN7),0.016,-0.041,0.022,-0.091,0.522 (active),0.004,-0.018,-0.015,1.03 (active),0
HDHD2 (UniProt Q9H0R4),0.059,0.028,0.023,0.014,-0.316 (active),0.02,0.007,-0.028,0.007,0.011
HNRNPUL1 (UniProt Q9BUJ2),-0.063,-0.058,-0.013,0.03,0.024,0.032,-0.033,0.024,0.046,0.04
GUK1 isoform 2 (UniProt Q16774),0.173,-0.062,-0.018,0.093,-0.065,0.118,-0.002,0.026,0.072,-0.018
HIST2H3A (UniProt Q71DI3),-0.1,-0.004,-0.119,-0.056,0.921 (active),-0.203,0.592,0.037,0.321,-0.148
GATD1 (UniProt Q8NB37),0.054,-0.041,-0.023,-0.108,0.067,-0.047,-0.06,0.021,0.013,0.024
FANCI (UniProt Q9NVI1),0.012,0.018,0.01,0.046,-0.054,0.016,0.087,0.009,0.043,0.029
GHDC (UniProt Q8N2G8),-0.028,0.057,-0.03,-0.021,-0.113,-0.041,-0.044,-0.011,-0.025,-0.008
FAT1 (UniProt Q14517),-0.036,-0.218,-0.029,0.053,0.104,-0.199,-0.051,-0.067,0.044,0.045
GGT7 (UniProt Q9UJ14),-0.125,0,0.07,-0.008,0.032,0.112,-0.011,0.033,0.019,0.061
GLUD2 (UniProt P49448),0.104,0.006,-0.062,-0.015,-0.045,0.017,0.006,0.238,-0.107,0.015
FDFT1 (UniProt P37268),-0.008,0.01,0.063,-0.034,0.01,0,0.092,0.1,-0.018,0.009
GATA1 (UniProt P15976),-0.05,0.02,-0.085,-0.029,-0.104,-0.06,-0.035,-0.003,-0.047,-0.034
HNRNPC isoform 2 (UniProt P07910),0.276,-0.074,-0.349,-0.045,0.449,-0.055,-0.191,0.028,0.241,-0.095
HBA1 (UniProt P69905),0.021,-0.068,0.071,0.018,0.015,0.137,0.037,-0.038,-0.061,0.072
FAM91A1 (UniProt Q658Y4),0.035,0.034,-0.036,-0.048,0.286 (active),-0.055,0.051,0.07,0.024,0.06
GPKOW (UniProt Q92917),0.053,-0.033,0.062,0.055,-0.106,0.009,0.07,-0.058,0.084,0.027
IFRD1 (UniProt O00458),0.123,0.033,0.098,-0.04,-0.103,0.001,0.058,-0.111,-0.154,-0.079
FARS2 (UniProt O95363),0.012,-0.015,-0.032,0.078,0.044,0.032,0.01,-0.087,-0.019,0.035
HDDC2 (UniProt Q7Z4H3),0.009,-0.03,0.014,0.029,-0.139,0.004,0.034,-0.018,-0.067,-0.022
HAT1 (UniProt O14929),0.042,-0.037,0.008,0.095,-0.034,0.087,0.013,0.007,0.005,0.025
FKBP3 (UniProt Q00688),0.024,0,0.009,0.122,-0.002,-0.015,-0.041,-0.013,-0.023,-0.02
